Screens from PubChem.
MBNL1-CUG inh: blocks human MBNL1 binding to CUG repeat RNA; TR-FRET MBNL1-His/biotin-(CUG)12 binding, 665/545 ratio; AID 2675; Potency, µM (doses to about 57.5 µM), without a hit: at the top dose activity change, negative = inhibition, usual class: inhibitors; hit rate 0.036% among 280,000; active = well fitted inhibition curve with a large enough effect in the signal ratio, with a control signal flat, not every such curve was filed as active; inconclusive = small, poorly fitted or top-dose-only effect, or effect the other way, or a change in a side signal; inactive = no such curve, though single readings can be large or run the other way; the % refers to the signal ratio; also: potency is read from the fitted curve at half-maximal effect; % is scaled to controls: 0 for no effect and ±100 for the full control effect
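Compound titration spanned 92 nM–58 uM against the MBNL1-His/biotin-(CUG)12 complex. After 60 min at room temperature with 5 nM streptavidin-XL665 and 0.055 ng/ul terbium anti-His, ratiometric 665/545 nm emission (Ex 340 nm) normalized to controls.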
IL2 activator: IL-2 activation. IL-2 activation reporter assay, cell-based qHTS; stimulated with anti-CD3/CD4/CD28 beads; in transgenic mouse T cells. hit rate 0.065% among 360,000. activation, % (series mostly up to about 46 µM); in the data active = activation above about 50%; inconclusive = mostly about 30% to 49%; also: 0% is about no effect
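Readout: EGFP and DsRed signals by fluorescent plate cytometry. Unstimulated transgenic mouse T cells received compound 60 min before antibody-bead stimulation, then incubated 18 h at 37 degrees C.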
TRHR enhancer: TRH receptor (human) allosteric enhancement. P34981. TRHR cells, fluo-8 calcium fluorescence, EC20 TRH enhancement. enhancement, % at 2 µM. hit rate 0.66% among 360,000; in the data active = enhancement above about 30%; also: 0% is about no effect
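Enhancer read-out: after compound pinning and an initial kinetic agonist-mode read, an EC20 of TRH (10 nM final) was injected and fluo-8 calcium signal (Ex 480/Em 530) followed at 1 s/cycle for 100 cycles in TRHR-expressing cells.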
Epigenetic reg: epigenetic control regulation, reporter derepression; murine LDR cells, GFP reporter derepression, 30 h; Potency, µM (top dose mostly 53.9 µM), for inactives: at the top dose GFP activation, most hits filed as activators; hit rate 0.2% among 280,000; also: potency is read from the fitted curve at half-maximal effect; % of control where 0% means no effect; nearly all actives have a fitted effect of over 60% in size
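In this reporter-derepression format, murine cells bearing a silenced integrated CMV-GFP locus incubate with test compound (30 h, 37 C), then are washed and imaged; fluorescent objects of 20–120 um count as induced cells.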
TRHR ag: activates the human TRH receptor; hit rate 0.18% among 360,000; TRHR cells, calcium flux fluo-8, FDSS agonist mode; activation, % at 2 µM; P34981; AID 493084; in the data active = activation above about 30%; also: 0% is about no effect
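In this calcium-flux screen, cells bearing human TRHR are dye-loaded with fluo-8, baselined for 10 cycles, then exposed to library compounds; positive kinetic calcium responses during the agonist phase mark hits, with TRH as control.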
CBFb RUNX1 block: CBF-beta/RUNX1 interaction disruption; AID 1477; 230,000 tested, under 10 active; Potency, µM (doses to about 59.8 µM), for inactives: at the top dose activity, negative = inhibition, actives largely listed as inhibitors; Q01196+Q13951; AlphaScreen CBFb-His/RUNX1-biotin binding, biochemical; also: % of control where 0% means no effect
Target sequence (Q01196 whole entry, looked up): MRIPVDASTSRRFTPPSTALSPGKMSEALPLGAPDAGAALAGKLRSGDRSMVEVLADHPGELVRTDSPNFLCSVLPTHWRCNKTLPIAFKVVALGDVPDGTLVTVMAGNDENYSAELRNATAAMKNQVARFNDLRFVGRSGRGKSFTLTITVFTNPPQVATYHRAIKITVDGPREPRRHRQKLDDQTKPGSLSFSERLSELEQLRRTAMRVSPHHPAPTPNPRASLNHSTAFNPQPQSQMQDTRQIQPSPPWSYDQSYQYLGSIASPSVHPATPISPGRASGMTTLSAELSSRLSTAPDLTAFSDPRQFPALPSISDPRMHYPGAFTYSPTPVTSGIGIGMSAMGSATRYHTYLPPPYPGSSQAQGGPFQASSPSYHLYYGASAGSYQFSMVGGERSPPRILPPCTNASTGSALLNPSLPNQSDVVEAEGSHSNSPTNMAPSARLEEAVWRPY
Target sequence (Q13951 whole entry, looked up): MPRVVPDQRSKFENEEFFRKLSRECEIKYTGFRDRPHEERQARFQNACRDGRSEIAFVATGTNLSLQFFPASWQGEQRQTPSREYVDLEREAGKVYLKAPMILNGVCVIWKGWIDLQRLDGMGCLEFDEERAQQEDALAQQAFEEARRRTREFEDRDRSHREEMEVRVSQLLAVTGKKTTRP
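CBF-beta (His) and RUNX1 (biotin), 30 nM each; 20 min preassociation; + compound, 15 min; + beads 50 ng each (Ni, streptavidin), 90 min; RT; AlphaScreen read.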
The depositor's hits bear a star; ? = inconclusive; · = no result shown; [ ] = remark or other dose. A selection: hits, their analogues and other compounds. The true share with any hit is near 0.88%. Unless noted, calls follow the shape of the dose curve; as a rule, active = well fitted curve in the direction sought with a large enough effect; inconclusive = small, poorly fitted or top-dose-only effect, or another doubt; inactive = no such curve, though single readings can be large; an effect the other way counts as inactive or inconclusive.

SMILES	MBNL1-CUG inh	IL2 activator	TRHR enhancer	Epigenetic reg	TRHR ag	CBFb RUNX1 block
CN(Cc1ccccc1)S(=O)(=O)c1ccc(S(=O)(=O)N(Cc2ccc(F)cc2)C2CCCC2)cc1	-5.5%	-3.1	-4.5	-2.1%	-0.4	3.5%
CCOc1ccccc1CNC(=O)c1cnn(-c2ccc(C)cc2)c1-n1cccc1	·	·	3.6	-4.3%	-0.5	·
S=c1[nH]c(-c2ccccc2)cn1/N=C/c1cccc2ccccc12	8.6%	-0.9	34.3*	12.4%	0.9	?
COC(=O)N/N=C\c1c(C)[nH]n(-c2ccccc2)c1=O	5.6%	-1.0	1.6	1.5%	-0.1	-11.5%
N#C/C(=C/c1ccc(N2CCCCC2)o1)c1cccc(F)c1	6.2%	3.8	-14.1	6.31µM*	2.7	-4.0%
Cc1cc2c(s1)c1cnn(Cc3ccc(-c4ccccc4)cc3)c(=O)c1n2C	·	·	1.0	·	0.3	·
Cc1ccccc1C(=O)c1cccn1CC(=O)NC(C)CCc1ccccc1 (stereo unspecified)	2.7%	-0.8	-0.4	·	-0.5	·
CN(C)c1ccc(-c2cc[nH]c(=O)c2N)cc1	·	·	4.1	·	0.6	·
COc1cc(N/N=C(\C)c2ccc(O)c(C)c2)nc(-c2ccccc2)n1	2.0%	-0.1	34.4*	16.0%	-0.4	-0.9%
CC(=O)Nc1ccc(NC(=O)CSC2=NCCS2)cc1	-10.6%	-1.9	-1.2	2.2%	-0.1	5.8%
CCOC(=O)C1CCN(Cc2ccc(O)c3ncccc23)CC1	19.4%	-3.5	10.7	5.62µM*	-0.1	-19.1%
O=C1c2cccc3c(N4CCCCC4)ccc(c23)C(=O)N1c1ccccn1	?	1.8	14.0	8.1%	156.5*	10.8%
CCc1ccc(NC(=S)N2CCCC2)cc1	1.7%	-2.2	-8.8	·	-0.1	·
O=C(c1ccc([N+](=O)[O-])cc1)N(Cc1ccc(Cl)cc1Cl)N1C(=O)CCCC1=O	?	-0.3	-7.7	0.0%	0.8	-6.7%
COC(=O)c1ccc(CN(Cc2ccc(C(=O)OC)o2)C(C)(C)C)o1	2.8%	-3.7	37.1*	-0.9%	0.2	-0.2%
C/C(=N\NC(=O)CCCNc1ccc(C)cc1)c1ccccn1	3.3%[11.5 µM]	0.5	32.1*	-4.3%	-0.7	-22.7%
CC(C)CCN1C(Nc2ccccc2)=NC[C@@H]1CC(C)C	-6.2%	-1.2	-6.3	·	0.9	·
CCOC(=O)CCC(NC(=O)CCC(=O)NC(CCC(=O)OCC)C(=O)OCC)C(=O)OCC (stereo unspecified)	?	0.9	30.6*	6.9%	1.0	0.2%
CN(C)c1ccc(C(C(=O)NCC2CCCO2)N(C(=O)c2snc(C(N)=O)c2N)c2ccccc2)cc1 (stereo unspecified)	3.2%	-1.9	7.3	·	0.0	·
CCOc1ccc2c(c1)C(=NNC(=O)c1ccncc1)c1cc(OCC)ccc1-2	3.5%	-3.0	34.5*	?	-0.3	-2.1%
O=C(O)c1ccc(NS(=O)(=O)c2ccc3c(c2)OCCO3)cc1	2.6%	-2.6	8.7	-1.4%	0.7	3.0%
CC(C)C[C@H]1CN=C(Nc2ccccc2)N1CCc1ccc(F)cc1	·	-0.4	-20.6	·	39.3*	·
COc1ccc2c(C)c(CCC(=O)NCc3ccc(Cl)cc3)c(=O)oc2c1C	·	·	0.4	1.1%	0.1	·
COC(=O)C1CCN(C(=O)COC(=O)Cc2c[nH]c3ccccc23)CC1	-6.1%	-0.4	37.1*	-1.1%	0.6	0.0%
CCOc1ccc(NC(=O)c2cc(=O)c3ccc(C)c(C)c3o2)cc1	·	·	-1.1	20µM*	-0.6	·
SMILES	MBNL1-CUG inh	IL2 activator	TRHR enhancer	Epigenetic reg	TRHR ag	CBFb RUNX1 block
CCOc1ccc(NS(=O)(=O)c2ccc(NC(=S)NC(=O)CC(C)C)cc2)cc1	-1.8%	1.5	32.1*	-0.8%	3.5	-1.2%
CC(C)(C)NC(=O)C1N(c2cccnc2)C(=O)C2C(C(=O)Nc3ccccc3)C3(C)C=CC21O3 (stereo unspecified)	-4.3%	1.1	1.7	1.2%	0.6	-0.4%
CCCS(=O)(=O)N1CCN(S(=O)(=O)c2ccccc2[N+](=O)[O-])CC1	5.1%	0.5	2.0	2.2%	0.2	1.1%
Cc1ccc(C2C(C#N)=C(N)Oc3cc(N)ccc32)cc1 (stereo unspecified)	13.8%	0.1	-0.5	·	-0.1	·
CCOc1cc(/C=C2\SC(=S)N(Nc3ccccc3)C2=O)ccc1O	?	-0.1	-2.3	-1.4%	34.7*	?
CCn1c2c(c(C)cc1=O)C(=O)CC(C)(C)C2	-14.4%	-4.8	33.7*	-0.7%	0.3	-4.6%
Cc1ccc2nc(/C(C#N)=C\c3cc(C)n(-c4cccc([N+](=O)[O-])c4)c3C)[nH]c2c1	14.6%	2.6	-3.0	2.2%	-0.3	-29.2%
Cc1ccc(C(=O)C(C)[n+]2cccc(C(N)=O)c2)cc1 (stereo unspecified)	-1.0%	0.6	6.7	-4.0%	0.3	3.9%
COc1ccc(OC)c(NS(=O)(=O)c2ccc(N3CCCC3=O)cc2)c1	-3.4%	0.0	33.9*	-1.9%	-0.5	-0.6%
Oc1c(C(c2ccccc2)N2CCN(Cc3ccccc3)CC2)sc2nc(-c3ccco3)nn12 (stereo unspecified)	·	·	12.3	2.8%	-0.7	·
O=C(c1ccc([N+](=O)[O-])cc1)N(Cc1ccc(Cl)cc1)N1C(=O)CCCC1=O	17.5%	-0.2	-19.5	0.0%	36.0*	-2.9%
CN(C)S(=O)(=O)c1cccc(NC(=S)NCc2ccco2)c1	2.2%	-1.8	38.5*	-2.5%	1.8	-4.0%
CN(C)c1ccc(/C=C2\C(=N)N3C(=NC2=O)Sc2cc(S(C)(=O)=O)ccc23)cc1	9.9%	·	1.9	?	33.9*	10.9%
CN(Cc1ccccc1)C(=O)c1nc2ccccn2c1CNCCn1cccn1	-8.9%	6.1	34.4*	-2.0%	-0.7	0.7%
O=C1OCC(CO)(CO)N=C1NNc1ccccc1Cl	-1.2%	-1.1	31.0*	-3.1%	1.1	-0.5%
Cc1ccc(NC(=O)/C(C#N)=C\c2ccc(-c3ccc(Cl)cc3)o2)c(C)c1	·	·	-10.5	3.55µM*	-0.1	·
Cn1c(=O)c2cc(C(=O)N3CCN(c4cccc(C(F)(F)F)c4)CC3)sc2c2ccccc21	·	·	-3.4	1.2%	0.2	·
COc1ccc(OC)c(-n2c(=O)[nH]c3cc(C(=O)NCCc4ccc(OC)c(OC)c4)ccc3c2=O)c1	·	·	-0.3	1.4%	0.1	·
